Screening results from PubChem BioAssay.
Many of the other results were omitted from the sample, so hits are more common in it than they were.
APEX1 inh: blocks human APE1 abasic DNA cleavage; hit rate 0.35% among 350,000; Potency, µM (highest dose often 65.8 µM), for the others: top-dose activity change, negative = inhibition, usual class: inhibitors; P27695; recombinant APE1, TAMRA/BHQ-2 abasic DNA cleavage fluorescence; AID 2517;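 also: plate controls were vehicle for no effect and reference inhibitor for full effect; nearly all actives have a fitted effect of over 55% in size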
Target sequence (P27695 whole entry, looked up): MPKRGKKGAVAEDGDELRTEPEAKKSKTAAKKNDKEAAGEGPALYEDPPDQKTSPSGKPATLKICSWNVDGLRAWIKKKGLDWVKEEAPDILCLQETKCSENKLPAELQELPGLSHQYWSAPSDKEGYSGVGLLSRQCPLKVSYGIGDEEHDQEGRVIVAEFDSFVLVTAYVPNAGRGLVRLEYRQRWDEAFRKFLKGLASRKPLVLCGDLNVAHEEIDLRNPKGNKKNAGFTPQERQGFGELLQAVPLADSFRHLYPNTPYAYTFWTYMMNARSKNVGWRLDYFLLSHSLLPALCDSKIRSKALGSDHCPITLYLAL
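APE1 at 0.75 nM final was preincubated with compound 15 min at room temperature, then 50 nM double-stranded THF abasic-site substrate (5'-TAMRA/3'-BHQ-2) was added. Fluorescence (ex 525/em 598 nm) was read kinetically; third-minus-first read gave activity.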
GCN5L2 inh: GCN5L2 (KAT2A) acetyltransferase inhibition | Q92830 | GCN5L2 HAT assay, ThioGlo1 CoA-SH fluorescence | Potency, µM (highest dose often 58.9 µM), without a hit: at the highest dose activity change, negative = inhibition, usual class: inhibitors | hit rate 0.21% among 390,000 | AID 504327
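qHTS, 1536-well. 20nM enzyme, pH 7.5 HEPES/EDTA/Tween-20 buffer; 15 min compound preinc., RT. Start: 75uM H3(1-25), 70uM AcCoA, 50uM ThioGlo1. Read Ex340/Em540 at t=0 (autofluorescence flag) and t=20 min.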
BLM helicase inh: inhibitors of human Bloom syndrome helicase BLM. P54132. recombinant BLM DNA unwinding, fluorescence dequenching. Potency, µM (series often up to 56.1 µM), inactives show at the top dose activity change, negative = inhibition, hits mostly inhibitors. hit rate 0.2% among 350,000. AID 2528;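 also: plate controls were vehicle for no effect and no enzyme for full effect; nearly all actives have a fitted effect of over 35% in size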
TDP1 inh: blocks human tyrosyl-DNA phosphodiesterase 1; recombinant TDP1, AlphaScreen DNA substrate cleavage; hit rate 0.28% among 350,000; Q9NUW8; Potency, µM (series often up to 130 µM), for the others: at the highest dose activity change, negative = inhibition, usual class: inhibitors; also: nearly all actives have a fitted effect of over 40% in size
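Here, a 5' biotin and 3' phosphotyrosine-FITC DNA oligonucleotide reports Tdp1 activity: intact substrate bridges AlphaScreen beads, while cleavage leaves a 3' phosphate and drops signal. All incubations at room temperature.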
RECQ1 inh-1: blocks DNA unwinding by human RECQ1 | P46063 | RECQ1 DNA unwinding, red fluorescence kinetic read | Potency, µM (doses to about 57.3 µM), without a hit: at the top dose activity, negative = inhibition, hits mostly inhibitors | hit rate 0.54% among 240,000 | AID 2549;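 also: plate controls were vehicle for no effect and no enzyme for full effect; nearly all actives have a fitted effect of over 30% in size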
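50 nM RECQ1T1 preincubated 15 min with compound in Tris pH 8.0 buffer with MgCl2, DTT, Tween-20 and 2.5 ug/ml poly(dI-dC); started with 200 nM TAMRA/BHQ-2 forked duplex and 2 mM ATP. Unwinding read as fluorescence (525/598 nm), two reads 2 h apart.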
KDM4E inh: blocks human JMJD2E demethylase activity. B2RXH2. JMJD2E catalytic domain, FDH-coupled NADH fluorescence (FDH is formaldehyde dehydrogenase). Potency, µM (highest dose often 57.1 µM), for inactives: at the highest dose activity change, negative = inhibition, hits mostly inhibitors. hit rate 1.6% among 230,000; active = well fitted inhibition curve with a large enough effect, not every such curve was filed as active; inconclusive = small, poorly fitted or top-dose-only effect, or another doubt; inactive = no such curve, though single readings can be large or run the other way;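 also: 0% = wells with enzyme and -100% = buffer wells without enzyme; nearly all actives have a fitted effect of over 50% in size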
Target sequence (B2RXH2 1-337 limits assumed): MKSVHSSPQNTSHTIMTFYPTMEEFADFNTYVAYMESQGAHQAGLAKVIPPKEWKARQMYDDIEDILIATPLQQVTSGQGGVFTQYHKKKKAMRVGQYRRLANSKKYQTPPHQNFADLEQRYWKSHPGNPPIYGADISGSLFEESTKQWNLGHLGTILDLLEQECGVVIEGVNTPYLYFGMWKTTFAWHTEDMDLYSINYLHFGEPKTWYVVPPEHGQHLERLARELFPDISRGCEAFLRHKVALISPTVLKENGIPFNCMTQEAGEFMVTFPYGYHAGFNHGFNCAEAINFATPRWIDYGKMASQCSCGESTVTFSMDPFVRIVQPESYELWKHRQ
RECQ1 conf: confirmation of human RECQ1 helicase inhibitors; Potency, µM (titrated, usually from 229 µM), inactives show at the highest dose activity change, negative = inhibition, usual class: inhibitors; RECQ1 helicase DNA unwinding, fluorescence; hit rate 28% among 610; shares compounds with RECQ1 inh-1; AID 2708; also: nearly all actives have a fitted effect of over 45% in size
RECQ1 ADP FP: ADP displacement flagged in RECQ1 inhibitor counter-screen; shares compounds with RECQ1 inh-1; ADP fluorescence polarization displacement counterscreen; Potency, µM (top dose mostly 228 µM), inactives show top-dose activity change, negative = inhibition, hits mostly inhibitors; hit rate 27% among 530; AID 2711; also: nearly all actives have a fitted effect of over 45% in size
RECQ1 inh-2: blocks human RECQ1 DNA unwinding | shares compounds with RECQ1 inh-1 | hit rate 15% among 1,100 | Potency, µM (doses to about 119 µM), for the others: at the top dose activity, negative = inhibition, actives largely listed as inhibitors | recombinant RECQ1 DNA unwinding, red fluorescence; also: nearly all actives have a fitted effect of over 50% in size
* marks the source's active call; other numbers are inactive results; i = inactive; ? = inconclusive; · = not tested or not shown; + = active, no number; [ ] = remark or other dose. Unless noted, calls follow the shape of the dose curve; as a rule, active = well fitted curve in the direction sought with a large enough effect; inconclusive = small, poorly fitted or top-dose-only effect, or another doubt; inactive = no such curve, though single readings can be large; an effect the other way counts as inactive or inconclusive. Unless noted, % is scaled to controls: 0 for no effect and ±100 for the full control effect; potency is read from the fitted curve at half-maximal effect.

SMILES	APEX1 inh	GCN5L2 inh	BLM helicase inh	TDP1 inh	RECQ1 inh-1	KDM4E inh	RECQ1 inh-2	others
Cc1nc2c(ccc3nc(NC(=O)C(c4ccccc4)c4ccccc4)sc32)s1	?	-12%	-10%	5%	25µM*	-13%	-22%
Cn1c(=O)[nH]c(=O)c2c1nc(Br)n2CCCc1ccccc1	-3%	2%	0%	0%	?	5%	·
Cc1ccc(S(=O)(=O)Nc2cc(=O)[nH]c(SCC(=O)Nc3cccc(C)c3)n2)cc1	-6%	-16%	-8%	1%	-10%	-2%	·
c1cc(-c2noc(CCC3CCCC3)n2)ccn1	-4%	1%	0%	-7%	?	6%	-15%
Cc1ccc(S(=O)(=O)N2CN(Cc3ccco3)c3nc4ccccc4nc32)cc1	-5%	-11%	-8%	7%	-6%	?	·
Cc1ccccc1-n1c(C)cc(/C=N/Nc2ccc([N+](=O)[O-])cn2)c1C	-4%	-8%	-4%	7%	6%	-10%	·
CC[C@H](C)[C@H](NC(=O)[C@H](C)NC(=O)[C@@H](N)C(C)C)C(=O)N[C@H](C(=O)N[C@H](C(=O)N[C@@H](CC(C)C)C(=O)N[C@H](C(=O)N[C@@H](CCCCN)C(=O)O)C(C)C)C(C)C)[C@@H](C)O	-2%	55%	-4%	11%	-15%	·	·
O=C(NCc1ccc2c(c1)OCO2)C1CCCN(S(=O)(=O)c2cccnc2)C1 (stereo unspecified)	13%	-5%	1%	0%	?	7%	-3%
Fc1cc(F)cc(Nc2nc(NC3CCCC3)nc(C3CO3)n2)c1 (stereo unspecified)	·	·	·	2%	·	·	·
COc1ccc(N2CCN(C(=O)c3ccc4c(=O)n(CCc5ccc(OC)c(OC)c5)c(=O)[nH]c4c3)CC2)cc1	10%	2%	-7%	8%	-13%	10%	·	RECQ1 conf=6%;RECQ1 ADP FP=?
O=C1NC(=O)/C(=C\c2ccc(O)cc2O)S1	4µM*	-14%	-23%	·	22µM*	16µM*	13µM*
O=c1[nH]c2cc3c(cc2cc1CN(Cc1cccs1)Cc1nnnn1Cc1ccco1)OCCO3	40µM*	-19%	-24%	-2%	?	?	-13%
COc1ccccc1NC(=O)Cc1noc(CSc2cc(C)c3ccccc3n2)n1	4%	-3%	-9%	5%	?	?	-16%
Cc1ccc(C)n1-c1sc2c(c1C(=O)O)CCCC2	?	?	-18%	·	13µM*	-30%	8.9µM*	RECQ1 conf=56µM*;RECQ1 ADP FP=?
CN1CC(O)C2=CC(=O)C(=O)C=C21 (stereo unspecified)	0.4µM*	14µM*	·	?	2.8µM*	·	·	RECQ1 conf=+;RECQ1 ADP FP=10µM*
CCn1cc2nc(SCC(=O)Nc3ccccc3C(F)(F)F)n(Cc3ccc(C)cc3)c(=O)c2n1	·	-7%	-14%	?	·	·	·
O=C(N/C=C/c1ccco1)NCc1ccccc1	?	?	-10%	·	?	?	-27%
CCN(c1ccc(C)c(C)c1)S(=O)(=O)c1ccc2c(c1)CCN2C(=O)CCC(=O)O	-1%	-7%	-2%	0%	-20%	-6%	·	RECQ1 conf=15%;RECQ1 ADP FP=-11%
COc1cccc(=O)c2c(C)n(C)c(C)c12	-9%	-16%	-18%	-13%	?	-21%	-21%
CCC(NC(=O)Nc1ccc(O)cc1)(C(F)(F)F)C(F)(F)F	?	2%	-14%	1%	?	-28%	-17%
Cc1ccc(N2CC(C(=O)NCc3ccc(C)n3C)CC2=O)cc1 (stereo unspecified)	-7%	-11%	-9%	5%	?	?	-9%
O=C(Cc1ccccc1)NCCSCc1ccc(Cl)cc1	?	4%	0%	-8%	-12%	5%	·
C=CCN1C(=O)CS/C1=N\S(=O)(=O)c1ccc(Cl)cc1	-4%	12%	0%	1%	?	8%	-10%
COc1cc2cc3c4c(cc(OC)c(OC)c4c2cc1OC)CCN3C	?	·	4µM*	23%	11µM*	?	·	RECQ1 conf=?;RECQ1 ADP FP=69%
Cc1ccc(NS(=O)(=O)c2ccc3c(c2)N(C)C(=O)CO3)cc1C	·	·	·	1%	·	·	·
SMILES	APEX1 inh	GCN5L2 inh	BLM helicase inh	TDP1 inh	RECQ1 inh-1	KDM4E inh	RECQ1 inh-2	others
O=C(O)CSc1nnc(Cn2c(=O)sc3ccccc32)n1-c1cccc(Cl)c1	-3%	-6%	1%	2%	8%	3%	·	RECQ1 conf=2%;RECQ1 ADP FP=-3%
O=C(O)c1cc(-c2cc3ccccc3o2)nn1-c1ccccc1	-6%	-5%	-9%	8%	-1%	?	·
CCCn1nnc(NC(=S)NC(=O)/C=C/c2ccco2)n1	?	-1%	-1%	·	?	-28%	-5%
O=C(O)CN1C(=O)/C(=C/c2ccc(-c3cccc(Cl)c3)o2)SC1=S	·	·	·	5%	·	·	·
Cc1nn(-c2ccccc2)c2nc(-c3ccco3)cc(C(=O)O)c12	?	-20%	25%	·	28µM*	?	-23%
COc1ccccc1CCNC(=O)CSc1ccc(-c2ccco2)nn1	?	-15%	-11%	·	?	?	-11%
COc1cccc(/C=N/Nc2nc3ccccc3[nH]2)c1OC	3%	-7%	-3%	5%	-5%	-26%	·
Nc1cccc2c(=O)[nH]ccc12	-7%	-13%	-13%	17%	20µM*	·	·	RECQ1 conf=?;RECQ1 ADP FP=50µM*
COC(C(=O)C(O)C(C)O)C1Cc2cc3cc(OC4CC(OC5CC(O)C(O)C(C)O5)C(O)C(C)O4)c(C)c(O)c3c(O)c2C(=O)C1OC1CC(OC2CC(OC3CC(C)(O)C(O)C(C)O3)C(O)C(C)O2)C(O)C(C)O1 (stereo unspecified)	·	0%	-2%	·	·	·	·
O=C(/C=C/c1ccccc1)NCCc1ccccc1	7.9µM*	?	-20%	·	18µM*	-11%	?	RECQ1 conf=11%[114 µM];RECQ1 ADP FP=?
Cc1nn(CC(=O)NC2C(=O)N3C(C(=O)O)=C(CSc4nnnn4C)CSC23)cc1Br (stereo unspecified)	?	-2%	4%	·	-8%	-7%	·	RECQ1 conf=1%;RECQ1 ADP FP=?
Cc1ccsc1CNc1ncnc2ccc(-c3ccc4c(c3)OCO4)cc12	·	·	·	3%	·	·	·
COc1cccc(C2c3c(ncn(-c4ccncc4)c3=N)Oc3ccc4ccccc4c32)c1 (stereo unspecified)	·	·	·	3%	·	·	·
CCN(CC)C(=O)CC(c1ccccc1)c1ccco1 (stereo unspecified)	12%	-9%	-4%	0%	?	-1%	?
